# According to the supplement of paper PMC6897291:
# Legend:
# [1] = test system: U-2932; assay: growth inhibition by drug alone (1 - RLU/untreated control) (fraction); higher = stronger inhibition; conditions: 177Lu-lilotomab satetraxetan 0 ug/ml
# Method in brief: (§1)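 RIVA or U-2932 cells, untreated or pretreated 18 h with a radiolabelled anti-CD37 antibody conjugate (~600 MBq/mg; 0.5 µg/ml RIVA, 1 µg/ml U-2932), were washed and seeded at 3,000 cells/well on plates pre-printed with the Selleck Cambridge Cancer Compound library. Doses were 10/100 nM (RIVA) or 10/1,000 nM (U-2932). RealTime-Glo luminescence was read daily from day 3 after 1 h at 37°C. Growth inhibition is 1 − RLU/mean of 48 untreated no-drug wells per plate.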
# [2] = test system: RIVA; assay: as above; conditions: 177Lu-lilotomab satetraxetan 0 ug/ml
# Method in brief: as §1
# [3] = test system: U-2932; assay: growth inhibition by drug plus 177Lu-lilotomab satetraxetan (1 - RLU/untreated control) (fraction); higher = stronger inhibition; conditions: 177Lu-lilotomab satetraxetan 1 ug/ml
# Method in brief: as §1
# [4] = test system: RIVA; assay: as above; conditions: 177Lu-lilotomab satetraxetan 0.5 ug/ml
# Method in brief: as §1
SMILES,"growth inhibition by drug alone ([1]; 10 nM, time (day): 3)","growth inhibition by drug alone ([1]; 10 nM, time (day): 4)","growth inhibition by drug alone ([1]; 10 nM, time (day): 5)","growth inhibition by drug alone ([1]; 10 nM, time (day): 6)","growth inhibition by drug alone ([1]; 1000 nM, time (day): 3)","growth inhibition by drug alone ([1]; 1000 nM, time (day): 4)","growth inhibition by drug alone ([1]; 1000 nM, time (day): 5)","growth inhibition by drug alone ([1]; 1000 nM, time (day): 6)","growth inhibition by drug alone ([2]; 10 nM, time (day): 3)","growth inhibition by drug alone ([2]; 10 nM, time (day): 4)","growth inhibition by drug alone ([2]; 10 nM, time (day): 5)","growth inhibition by drug alone ([2]; 10 nM, time (day): 6)","growth inhibition by drug alone ([2]; 100 nM, time (day): 3)","growth inhibition by drug alone ([2]; 100 nM, time (day): 4)","growth inhibition by drug alone ([2]; 100 nM, time (day): 5)","growth inhibition by drug alone ([2]; 100 nM, time (day): 6)","growth inhibition by drug plus 177Lu-lilotomab satetraxetan ([3]; 10 nM, time (day): 3)","growth inhibition by drug plus 177Lu-lilotomab satetraxetan ([3]; 10 nM, time (day): 4)","growth inhibition by drug plus 177Lu-lilotomab satetraxetan ([3]; 10 nM, time (day): 5)","growth inhibition by drug plus 177Lu-lilotomab satetraxetan ([3]; 10 nM, time (day): 6)","growth inhibition by drug plus 177Lu-lilotomab satetraxetan ([3]; 1000 nM, time (day): 3)","growth inhibition by drug plus 177Lu-lilotomab satetraxetan ([3]; 1000 nM, time (day): 4)","growth inhibition by drug plus 177Lu-lilotomab satetraxetan ([3]; 1000 nM, time (day): 5)","growth inhibition by drug plus 177Lu-lilotomab satetraxetan ([3]; 1000 nM, time (day): 6)","growth inhibition by drug plus 177Lu-lilotomab satetraxetan ([4]; 10 nM, time (day): 3)","growth inhibition by drug plus 177Lu-lilotomab satetraxetan ([4]; 10 nM, time (day): 4)","growth inhibition by drug plus 177Lu-lilotomab satetraxetan ([4]; 10 nM, time (day): 5)","growth inhibition by drug plus 177Lu-lilotomab satetraxetan ([4]; 10 nM, time (day): 6)","growth inhibition by drug plus 177Lu-lilotomab satetraxetan ([4]; 100 nM, time (day): 3)","growth inhibition by drug plus 177Lu-lilotomab satetraxetan ([4]; 100 nM, time (day): 4)","growth inhibition by drug plus 177Lu-lilotomab satetraxetan ([4]; 100 nM, time (day): 5)","growth inhibition by drug plus 177Lu-lilotomab satetraxetan ([4]; 100 nM, time (day): 6)"
CC1(CN2CCC(n3c(=O)[nH]c4ccccc43)CC2)OCc2ccccc2-n2cccc21 (stereo unspecified),-0.00689,-0.027,-0.0586,-0.0906,-0.241,-0.0399,-0.126,-0.115,-0.0853,-0.102,-0.143,-0.225,-0.307,-0.303,-0.319,-0.374,-0.0386,0.0346,0.0781,0.0987,-0.0292,0.0476,0.0675,0.175,0.576,0.59,0.612,0.612,0.521,0.568,0.6,0.609
C[C@H](NC(=O)Cc1cc(F)cc(F)c1)C(=O)N[C@H](C(=O)OC(C)(C)C)c1ccccc1,-0.0234,-0.0325,-0.047,-0.000319,-0.0711,-0.073,-0.0673,-0.0373,-0.112,-0.175,-0.192,-0.264,-0.299,-0.293,-0.297,-0.351,-0.0297,0.0223,0.0667,0.147,-0.025,0.0181,0.0285,0.158,0.498,0.535,0.549,0.545,0.341,0.426,0.437,0.445
O=C(Nc1cccnc1)N1CCC(Cc2cccc(Oc3ccc(C(F)(F)F)cn3)c2)CC1,0.144,0.101,-0.0107,-0.0195,0.779,0.796,0.833,0.872,0.473,0.369,0.37,0.34,-0.00381,0.0224,0.0325,-0.0255,0.152,0.18,0.262,0.319,0.299,0.291,0.395,0.544,0.71,0.692,0.714,0.718,0.554,0.566,0.583,0.595
